In the library only some 4.1% were active in any assay of this set; here they are far more common.
p-CIP stab down – p/CIP-EGFP fusion destabilizers, primary screen, fluorescence, F442A cells; hit rate 0.01% among 290,000; decrease of EGFP signal, % at 10 µM; 16 h;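 active means EGFP signal decrease of at least 30% at 10 µM or well 3 SD below plate mean, unless failing retest; inactive means the rest, including hits failing retest or dose response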
beta cell repl – inducers of MIN6 beta-cell proliferation, primary screen, ATP luminescence, uHTS; MIN6 cells proliferation, ATPlite luminescence, 48 h; cells starved in 0.2% serum; 100% = growth in 10% serum; proliferation, % at 10 µM; hit rate 0.29% among 330,000;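 active means compounds whose signal lies at least 3.5 SD above the mean of all wells on their plate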
FAS TE block – FAS thioesterase domain inhibitors, primary screen, biochemical, fluorescence intensity, uHTS. recombinant FAS-TE, OMFH fluorogenic substrate, fluorescence endpoint. Fatty acid synthase (Homo sapiens), P49327. inhibition, % at 15 µM. AID 602261, 2012. hit rate 0.67% among 360,000;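 active means compounds whose normalised, plate-corrected inhibition of enzyme fluorescence in the single-dose primary screen is 50% or more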
GRIN3A LBD mod – binders of NR3A ligand-binding domain, primary screen, biophysical, differential scanning fluorimetry, uHTS | hit rate 2.5% among 340,000 | Glutamate receptor ionotropic, NMDA 3A (GRIN3A) ligand-binding domain | Tm shift relative to glycine control, % at 25 µM | NR3A LBD differential scanning fluorimetry, Tm shift; 0% = protein alone, 100% = glycine-bound protein;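 active means melting temperature shift of at least 10% of the positive control shift, at one fixed dose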
MPTP inh – mitochondrial permeability transition pore inhibitors, primary screen, biochemical, isolated mouse mitochondria, absorbance; inhibition, % at 10 µM; hit rate 1.4% among 360,000; Ca2+ swelling absorbance, 30 min;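 active means inhibition of 50% or more, scaled per plate between neutral and stimulator controls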
Rh123 counter – fluorescence retest of MPTP screen hits in isolated mitochondria, single concentration | shares compounds with MPTP inh | membrane potential, Rhodamine 123 fluorescence | inhibition, % at 10 µM | hit rate 78% among 5,000 | AID 624504, 2012; in the data active means inhibition above about 22%
Large screens that a line does not name were inactive (follow-up assays come after a bar, where shown).

Cc1ccc(CSc2ccc(S(=O)(=O)N3CCOCC3)cn2)cc1	none (no result: p-CIP stab down)
Cc1cc([N+](=O)[O-])ccc1NC(=O)/C=C/c1cccs1	MPTP inh 83 | Rh123 counter 31
CCc1nc2ccc(C(=O)NCc3cccs3)cn2c1N(CC)Cc1cccc(Br)c1	none (no result: p-CIP stab down, beta cell repl, GRIN3A LBD mod)
Oc1ccc(/C=N/Nc2ccnc3cc(Cl)ccc23)c(O)c1	GRIN3A LBD mod 27, MPTP inh 58 | Rh123 counter 59
C=C(C)COc1ccc(-c2[nH]ncc2Oc2ccc(OC)cc2)c(O)c1	none
COc1cccc(OCC(=O)Nc2ccncc2)c1	none
COc1ccc(OC)c(NC(=O)CN2C(=O)C(=O)N(Cc3ccccc3)C2=O)c1	none (no result: p-CIP stab down)
COCCSc1nnc(NC(=O)c2ccc([N+](=O)[O-])cc2)s1	none
O=C(NC(NC(=S)Nc1ccccc1Cl)C(Cl)(Cl)Cl)c1cccc(Cl)c1 (stereo not given)	GRIN3A LBD mod 13, MPTP inh 77 | Rh123 counter 62
S=C(NCc1cccc(Cl)c1)NC1CCCCC1	MPTP inh 77 | Rh123 counter 67
O=C(Nc1cccc(C(F)(F)F)c1)c1cc2c(=O)c3ccccc3oc2nc1C(F)(F)F	MPTP inh 75 | Rh123 counter 53
O=C(N[C@H](CO)c1ccccc1)[C@H]1O[C@@H](n2ccc(=O)[nH]c2=O)[C@H](O)[C@@H]1O	none (no result: p-CIP stab down, beta cell repl, GRIN3A LBD mod)
CC(=O)Nc1ccc(S(=O)(=O)Nc2cccc(-c3nc4cc(C)ccc4o3)c2)cc1	GRIN3A LBD mod 16, MPTP inh 96 (no result: p-CIP stab down) | Rh123 counter 74
COc1ccc(C2CC(c3ccccc3)=NN2c2ccc(N)cc2)cc1 (stereo not given)	MPTP inh 73 | Rh123 counter 71
NS(=O)(=O)c1ccc(CCNCc2cc(Br)ccc2OCc2ccccc2)cc1	MPTP inh 66 | Rh123 counter 52
Cc1c(C(=O)N2CCCCC2)oc2ccc(S(=O)(=O)N3CC(C)CC(C)C3)cc12 (stereo not given)	MPTP inh 83 | Rh123 counter 44
Cn1cccc1/C=C1\SC(=Nc2ccccc2)NC1=O	none
O=C(CNC(=O)c1ccc([N+](=O)[O-])cc1)N/N=C/c1c[nH]c2ccccc12	none
S=C(NCCCc1ccccc1)Nc1ccccc1Cl	GRIN3A LBD mod 18, MPTP inh 86 | Rh123 counter 100
Cc1ccc(S(=O)(=O)NC(C)(C)CSc2nnc(Nc3ccccc3)s2)cc1	MPTP inh 65 | Rh123 counter 66
CC(=O)OCC(C)n1[nH]c2ccccc2c1=O (stereo not given)	none (no result: p-CIP stab down, beta cell repl, GRIN3A LBD mod)
COc1cc2c(cc1OC)-c1cc(Nc3cccc(F)c3)nc(=O)n1CC2	none
CCCCc1[nH]c(=O)c(C#N)c2c1CSC(C)(C)C2	none
CC(C)CCOc1cccc(OCC(=O)Nc2ccncc2)c1	MPTP inh 106.8 | Rh123 counter 100.5
Cc1ccc(N(CC(=O)Nc2ccc(-c3nc4ccc(C)cc4s3)cc2)S(C)(=O)=O)cc1	none
Cc1ccc(-c2nnc(SCC(=O)NC3CCCC3)n2C)cc1	none
Cc1ccc(F)c(S(=O)(=O)NC(=O)C2(C)CCN2C(=O)CCC2CCCC2)c1 (stereo not given)	none (no result: p-CIP stab down, beta cell repl, GRIN3A LBD mod)
CCc1nc2ccc(C(=O)NCCN3CCNC3=O)cn2c1N(C)CCC(C)C	none (no result: p-CIP stab down, beta cell repl, GRIN3A LBD mod)
CCOC(=O)c1c(C)oc2c(CC(=O)c3ccccc3)c(Cl)c(O)c(O)c12	none (no result: beta cell repl)
COc1ccccc1NC(=S)N(CCCN(C)C)Cc1cc2cc3c(cc2[nH]c1=O)OCO3	none
Cc1cc2c3c(c1)C(C)(c1ccccc1)CC(C)(C)N3C(=O)C21C(C#N)=C(N)OC2=C1C(=O)CC(C)(C)C2 (stereo not given)	none
COc1ccc(NC(=O)CCNS(=O)(=O)c2ccc(C)c(C)c2)cc1OC	none
Cc1cccc(NC(=O)Nc2ccc3c(c2)CCC3)c1	GRIN3A LBD mod 16, MPTP inh 80 | Rh123 counter 77
CCOC(=O)NC(=O)/C(C#N)=N\Nc1ccc(Cl)cc1	MPTP inh 90 | Rh123 counter 95
CC(=O)N1CCc2cc(NC(=O)C3(C)CCN3Cc3ccccc3OC(F)F)ccc21 (stereo not given)	none (no result: p-CIP stab down, beta cell repl, GRIN3A LBD mod)
O=C(NNC(=S)Nc1ccc(Cl)c(Cl)c1)c1cccc([N+](=O)[O-])c1	GRIN3A LBD mod 22, MPTP inh 70 | Rh123 counter 52
CC(=O)Nc1cccc(NC(=O)C2CC(=O)N(C3CCCCC3)C2)c1 (stereo not given)	none
COCCNc1nc(NCc2ccccc2OC)c2sccc2n1	none (no result: p-CIP stab down, beta cell repl, GRIN3A LBD mod)
N#C/C(=C(/O)c1ccc([N+](=O)[O-])s1)c1nc2ccccc2[nH]1	MPTP inh 85.4 | Rh123 counter 80.9
O=C(c1ccc(Cl)c(Cl)c1)N1CCC(=O)N([C@H](COCc2ccc(Cl)cc2)Cc2ccccc2)CC1	none (no result: p-CIP stab down, beta cell repl, GRIN3A LBD mod)
O=C(NCCC1=CCCCC1)c1ccc([N+](=O)[O-])cc1	none
O=[N+]([O-])c1cc([N+](=O)[O-])c2cccnc2c1Oc1ccccc1O	MPTP inh 70 (no result: beta cell repl) | Rh123 counter 80
COc1ccccc1Oc1ccc(S(=O)(=O)NCc2ccccn2)cc1	MPTP inh 70 | Rh123 counter 38
CCN(CC)c1ccc(C(=C2C=CC(=[N+](CC)CC)C=C2)c2ccc(N(CC)CC)cc2)cc1	GRIN3A LBD mod 351, MPTP inh 137 (no result: p-CIP stab down, beta cell repl) | Rh123 counter 74
Cc1ccc(OCC(=O)Nc2ccncc2)cc1C	none (no result: p-CIP stab down, beta cell repl, GRIN3A LBD mod)
O=C(N/N=C\c1ccc([N+](=O)[O-])o1)c1cncc(Br)c1	none
S=C(Nc1ccc(Cl)c(Cl)c1)NC1CCCCC1	GRIN3A LBD mod 23, MPTP inh 96 | Rh123 counter 75
Cc1cc(C)cc(OCCNC(=O)C2CCN(S(=O)(=O)c3ccccc3)CC2)c1	none
O=[N+]([O-])c1ccccc1CNc1ccc(F)c(Cl)c1	MPTP inh 76 | Rh123 counter 80
CCc1ccc(OCC(=O)NC(NC(=S)Nc2ccc(Cl)cc2)C(Cl)(Cl)Cl)cc1 (stereo not given)	GRIN3A LBD mod 24, MPTP inh 98 | Rh123 counter 81
COc1ccc(NC(=O)Cn2c(C)cc(=O)c3ccccc32)cc1	MPTP inh 61 | Rh123 counter 41
CCOC1=C2CN(S(=O)(=O)c3ccc(C)cc3)[C@H](c3ccccc3)C[C@@H]2N(S(=O)(=O)c2ccccc2)[C@H](c2ccccc2)C1	none (no result: p-CIP stab down, beta cell repl, GRIN3A LBD mod)
CCOC(=O)C1=CCC(C(C)(C)C)N(S(=O)(=O)c2ccc(C)cc2)C1 (stereo not given)	none (no result: p-CIP stab down, beta cell repl, GRIN3A LBD mod)
O=[N+]([O-])c1cc([N+](=O)[O-])c2cc(-c3cccnc3)[nH]c2c1	MPTP inh 52 (no result: p-CIP stab down) | Rh123 counter 56
COc1ccccc1CNc1nc(NCc2cccs2)nc2ccsc12	MPTP inh 78 (no result: p-CIP stab down, beta cell repl, GRIN3A LBD mod) | Rh123 counter 93
Cc1cc(C)nc(N/N=C/c2ccccc2OCc2ccc([N+](=O)[O-])cc2)n1	none
CCOc1ccc(OCCNC(=O)c2ccc3c(c2)nnn3CC)cc1	none (no result: p-CIP stab down)
O=NN(CCc1ccncc1)c1ccc(OCc2ccccc2)cc1	MPTP inh 93 | Rh123 counter 89
O=C(Nc1ccc(Br)cc1)NC1CCCCCCC1	GRIN3A LBD mod 11, MPTP inh 88 | Rh123 counter 96
CCOC(=O)C1=C[C@@H](C(C)C)N(S(=O)(=O)c2ccc(C)cc2)[C@H]1c1ccccc1F	none (no result: p-CIP stab down, beta cell repl, GRIN3A LBD mod)
